Test results from the supplement of paper PMC10849652.
The full data set covers some 8,800 targets. This sample favours those with a hit. About 0.5% of all pairs of compound and target were hits. Values without a mark were called inactive.

Key:
Experiment in all cases: log2 fold change, soluble protein after heating vs DMSO (PISA); higher = thermal stabilisation; K562 lysate, 10 uM; active = over 0.2 and 3.5 SD of the protein, either way, in both replicates (recomputed)
erlotinib = compound: C#Cc1cccc(Nc2ncnc3cc(OCCOC)c(OCCOC)cc23)c1 [erlotinib]
In short: (§1)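 Soluble protein was defined as the supernatant remaining after 21,000xg for 90 min, following pooling of heated aliquots and adjustment to 0.5% NP-40 at 4°C. Before that, crude K562 extract at 1 mg/mL protein in PBS pH 7.4 with 1 mM MgCl2 was treated with 10 μM compound for 30 min and heated for 3 min across 48°C-58°C. Quantification used TMTpro 16plex LC-MS/MS with channel sums equalised, and values are log-two fold changes in thermal stability relative to solvent controls from duplicates.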

[1] = compound: C/C(=N\NC(=O)C1=CC(=CC=C1)S(=O)(=O)N2CCOCC2)/C3=C(C=CC(=C3)Cl)O
In short: as §1

[2] = compound: C1=CC(=CC=C1C2=NC3=C(N2)C=C(C=C3)C(=O)N)OC4=CC=C(C=C4)Cl
In short: as §1

[3] = compound: C1=CC2=C(C=CC(=C2)/C=C\3/C(=O)NC(=NCC4=CC=CS4)S3)N=C1
In short: as §1

[4] = compound: C1=CC2=NC=CN=C2C=C1/C=C/3\C(=O)NC(=O)S3
In short: as §1

[5] = compound: C1=CC=C(C=C1)C2=NC(=C(N2)C3=CC=NC=C3)C4=CC(=C(C=C4)Cl)O
In short: as §1

[6] = compound: C1=CC=C2C(=C1)C3=NNC4=CC=CC(=C43)C2=O
In short: as §1

[7] = compound: C1CCN(C1)C(=O)NC2=CC=CC(=C2)NC3=NC=C(C(=N3)NCCC4=CN=CN4)Br
In short: as §1

[8] = compound: C1CN(CCC1(CC2=CC=C(C=C2)Cl)N)C3=NC=NC4=C3C=CN4
In short: as §1

IRAK-1-4 Inhibitor I = compound: C1COCCN1CCN2C3=CC=CC=C3N=C2NC(=O)C4=CC(=CC=C4)[N+](=O)[O-] [IRAK-1-4 Inhibitor I]
In short: as §1

Chain of UniProt O95870 (O95870 whole entry, looked up): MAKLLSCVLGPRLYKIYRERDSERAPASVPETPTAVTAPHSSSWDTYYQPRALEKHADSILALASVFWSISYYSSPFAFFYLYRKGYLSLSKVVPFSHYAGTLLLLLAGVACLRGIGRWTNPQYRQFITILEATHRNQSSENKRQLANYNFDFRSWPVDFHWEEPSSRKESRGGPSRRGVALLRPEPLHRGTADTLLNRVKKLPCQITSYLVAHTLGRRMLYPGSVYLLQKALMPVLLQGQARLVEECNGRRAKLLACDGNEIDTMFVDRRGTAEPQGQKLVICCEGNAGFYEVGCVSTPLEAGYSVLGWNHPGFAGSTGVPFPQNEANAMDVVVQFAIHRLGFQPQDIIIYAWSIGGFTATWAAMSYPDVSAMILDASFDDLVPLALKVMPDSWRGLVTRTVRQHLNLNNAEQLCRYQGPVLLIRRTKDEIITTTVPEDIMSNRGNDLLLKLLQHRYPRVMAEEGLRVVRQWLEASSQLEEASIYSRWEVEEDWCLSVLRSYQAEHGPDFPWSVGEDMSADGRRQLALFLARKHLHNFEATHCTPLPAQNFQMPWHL
Chain of UniProt O15440 (O15440 whole entry, looked up): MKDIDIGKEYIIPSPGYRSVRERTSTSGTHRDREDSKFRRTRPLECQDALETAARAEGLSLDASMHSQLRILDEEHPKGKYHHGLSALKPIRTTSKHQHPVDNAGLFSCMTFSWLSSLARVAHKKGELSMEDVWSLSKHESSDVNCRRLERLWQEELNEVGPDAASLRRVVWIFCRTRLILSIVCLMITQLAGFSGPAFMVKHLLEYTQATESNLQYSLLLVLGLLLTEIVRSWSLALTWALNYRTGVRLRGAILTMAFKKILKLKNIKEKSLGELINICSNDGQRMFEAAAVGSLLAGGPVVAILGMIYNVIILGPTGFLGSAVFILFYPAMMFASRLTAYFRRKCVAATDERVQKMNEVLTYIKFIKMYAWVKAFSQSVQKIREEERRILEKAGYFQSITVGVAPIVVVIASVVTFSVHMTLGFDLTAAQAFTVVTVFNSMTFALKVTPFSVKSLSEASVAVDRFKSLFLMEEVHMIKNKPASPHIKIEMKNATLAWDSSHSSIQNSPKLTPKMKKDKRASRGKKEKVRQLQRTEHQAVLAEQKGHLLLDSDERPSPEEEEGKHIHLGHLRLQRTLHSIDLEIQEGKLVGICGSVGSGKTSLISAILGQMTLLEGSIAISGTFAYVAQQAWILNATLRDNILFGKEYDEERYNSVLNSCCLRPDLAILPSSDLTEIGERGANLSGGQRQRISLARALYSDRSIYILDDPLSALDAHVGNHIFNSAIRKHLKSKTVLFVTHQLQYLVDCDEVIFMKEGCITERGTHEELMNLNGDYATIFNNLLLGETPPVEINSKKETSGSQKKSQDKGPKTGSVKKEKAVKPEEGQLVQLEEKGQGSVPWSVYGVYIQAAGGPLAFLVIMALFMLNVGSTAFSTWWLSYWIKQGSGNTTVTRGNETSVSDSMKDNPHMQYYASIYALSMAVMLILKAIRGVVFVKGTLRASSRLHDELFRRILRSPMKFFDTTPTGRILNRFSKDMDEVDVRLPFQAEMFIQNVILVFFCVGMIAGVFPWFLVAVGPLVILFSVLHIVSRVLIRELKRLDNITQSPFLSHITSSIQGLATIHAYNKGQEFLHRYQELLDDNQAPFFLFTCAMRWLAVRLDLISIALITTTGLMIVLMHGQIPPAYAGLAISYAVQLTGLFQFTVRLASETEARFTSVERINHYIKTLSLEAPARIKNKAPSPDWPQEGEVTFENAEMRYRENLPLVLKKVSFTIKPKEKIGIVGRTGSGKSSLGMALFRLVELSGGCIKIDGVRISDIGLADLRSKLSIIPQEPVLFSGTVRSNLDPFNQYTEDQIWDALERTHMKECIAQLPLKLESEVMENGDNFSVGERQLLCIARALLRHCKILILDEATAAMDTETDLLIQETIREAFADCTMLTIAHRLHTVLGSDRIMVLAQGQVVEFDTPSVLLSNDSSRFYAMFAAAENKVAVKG
Chain of UniProt P42330 (P42330 whole entry, looked up): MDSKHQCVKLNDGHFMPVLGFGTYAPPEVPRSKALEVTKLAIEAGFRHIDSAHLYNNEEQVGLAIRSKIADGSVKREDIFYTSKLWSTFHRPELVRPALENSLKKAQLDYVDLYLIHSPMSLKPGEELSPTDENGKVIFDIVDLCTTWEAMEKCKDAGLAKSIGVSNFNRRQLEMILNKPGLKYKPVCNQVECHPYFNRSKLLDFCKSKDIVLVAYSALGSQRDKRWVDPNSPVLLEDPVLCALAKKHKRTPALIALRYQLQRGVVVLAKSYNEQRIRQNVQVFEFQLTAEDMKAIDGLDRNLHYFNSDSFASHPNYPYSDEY
Chain of UniProt O14727 (O14727 whole entry, looked up): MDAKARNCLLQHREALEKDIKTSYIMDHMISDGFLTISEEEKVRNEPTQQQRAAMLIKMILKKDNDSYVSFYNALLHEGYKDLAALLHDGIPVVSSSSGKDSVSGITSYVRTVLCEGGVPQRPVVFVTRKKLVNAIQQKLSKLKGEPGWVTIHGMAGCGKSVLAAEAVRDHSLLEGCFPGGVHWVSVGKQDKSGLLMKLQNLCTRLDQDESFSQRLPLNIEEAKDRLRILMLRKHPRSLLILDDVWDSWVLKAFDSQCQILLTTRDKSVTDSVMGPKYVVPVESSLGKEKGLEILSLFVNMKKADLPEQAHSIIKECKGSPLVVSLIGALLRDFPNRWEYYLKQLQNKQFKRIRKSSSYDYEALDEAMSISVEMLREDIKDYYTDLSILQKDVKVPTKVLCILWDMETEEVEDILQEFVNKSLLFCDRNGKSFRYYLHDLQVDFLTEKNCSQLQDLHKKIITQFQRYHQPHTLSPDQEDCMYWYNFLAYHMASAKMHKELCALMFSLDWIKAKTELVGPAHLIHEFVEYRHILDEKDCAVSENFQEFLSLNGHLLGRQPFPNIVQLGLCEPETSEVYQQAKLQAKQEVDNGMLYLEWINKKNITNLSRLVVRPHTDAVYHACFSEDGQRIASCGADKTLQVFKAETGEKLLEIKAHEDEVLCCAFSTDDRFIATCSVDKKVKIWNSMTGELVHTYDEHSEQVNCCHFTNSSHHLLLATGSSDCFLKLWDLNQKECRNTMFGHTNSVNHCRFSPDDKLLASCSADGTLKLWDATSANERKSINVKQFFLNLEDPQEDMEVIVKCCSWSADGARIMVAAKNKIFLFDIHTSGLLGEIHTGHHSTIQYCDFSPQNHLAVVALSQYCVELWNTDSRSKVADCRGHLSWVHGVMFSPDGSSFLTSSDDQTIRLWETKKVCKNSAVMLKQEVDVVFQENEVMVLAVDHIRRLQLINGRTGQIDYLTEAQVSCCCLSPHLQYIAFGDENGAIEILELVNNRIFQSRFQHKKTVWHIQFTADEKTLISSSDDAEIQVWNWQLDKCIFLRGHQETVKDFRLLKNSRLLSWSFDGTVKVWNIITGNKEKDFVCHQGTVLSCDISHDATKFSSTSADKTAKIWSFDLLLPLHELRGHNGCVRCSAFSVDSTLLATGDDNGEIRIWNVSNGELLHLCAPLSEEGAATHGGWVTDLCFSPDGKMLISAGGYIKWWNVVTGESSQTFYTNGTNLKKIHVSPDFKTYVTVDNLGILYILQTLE
Chain of UniProt Q8N6T3 (Q8N6T3 whole entry, looked up): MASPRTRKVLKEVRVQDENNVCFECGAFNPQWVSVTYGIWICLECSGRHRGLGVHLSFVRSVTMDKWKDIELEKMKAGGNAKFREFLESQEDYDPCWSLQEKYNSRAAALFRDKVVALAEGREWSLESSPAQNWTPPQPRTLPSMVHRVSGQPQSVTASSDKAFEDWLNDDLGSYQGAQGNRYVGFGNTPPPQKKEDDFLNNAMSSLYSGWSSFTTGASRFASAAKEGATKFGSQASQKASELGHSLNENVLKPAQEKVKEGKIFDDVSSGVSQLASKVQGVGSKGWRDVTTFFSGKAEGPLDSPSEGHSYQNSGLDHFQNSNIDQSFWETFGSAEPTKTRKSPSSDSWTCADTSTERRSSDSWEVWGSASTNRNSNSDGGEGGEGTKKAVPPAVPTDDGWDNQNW
Chain of UniProt Q16186 (Q16186 whole entry, looked up): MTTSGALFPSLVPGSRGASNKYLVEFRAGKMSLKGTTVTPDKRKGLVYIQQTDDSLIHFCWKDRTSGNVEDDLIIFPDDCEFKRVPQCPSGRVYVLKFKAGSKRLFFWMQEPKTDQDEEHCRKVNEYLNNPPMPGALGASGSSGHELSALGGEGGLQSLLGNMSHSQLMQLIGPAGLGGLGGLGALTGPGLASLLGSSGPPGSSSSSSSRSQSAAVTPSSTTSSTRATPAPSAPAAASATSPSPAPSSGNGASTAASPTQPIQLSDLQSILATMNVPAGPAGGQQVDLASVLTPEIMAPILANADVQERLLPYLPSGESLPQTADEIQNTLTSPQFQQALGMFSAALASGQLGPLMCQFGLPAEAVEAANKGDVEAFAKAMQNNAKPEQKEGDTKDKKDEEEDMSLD
Chain of UniProt P08758 (P08758 whole entry, looked up): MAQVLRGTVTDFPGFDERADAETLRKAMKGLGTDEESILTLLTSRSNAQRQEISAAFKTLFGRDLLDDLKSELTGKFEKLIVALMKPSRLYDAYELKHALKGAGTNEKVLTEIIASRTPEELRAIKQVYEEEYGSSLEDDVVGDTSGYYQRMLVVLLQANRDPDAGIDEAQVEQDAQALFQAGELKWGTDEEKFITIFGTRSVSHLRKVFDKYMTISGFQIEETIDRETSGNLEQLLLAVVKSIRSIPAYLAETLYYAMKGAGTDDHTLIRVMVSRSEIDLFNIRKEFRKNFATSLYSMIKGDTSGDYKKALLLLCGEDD
Chain of UniProt Q9NRW3 (Q9NRW3 whole entry, looked up): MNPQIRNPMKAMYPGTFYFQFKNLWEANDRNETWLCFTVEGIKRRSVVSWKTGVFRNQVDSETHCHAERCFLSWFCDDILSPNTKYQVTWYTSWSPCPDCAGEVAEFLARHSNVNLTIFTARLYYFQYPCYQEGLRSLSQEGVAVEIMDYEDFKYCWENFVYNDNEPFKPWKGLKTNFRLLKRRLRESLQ
Chain of UniProt P07311 (P07311 whole entry, looked up): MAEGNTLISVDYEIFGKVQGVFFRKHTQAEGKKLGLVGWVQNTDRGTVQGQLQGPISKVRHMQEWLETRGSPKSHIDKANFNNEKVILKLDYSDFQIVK

Target | log2 fold change (erlotinib) | log2 fold change [1] | log2 fold change [2] | log2 fold change [3] | log2 fold change [4] | log2 fold change [5] | log2 fold change [6] | log2 fold change [7] | log2 fold change [8] | log2 fold change (IRAK-1-4 Inhibitor I)
ASCC2 (UniProt Q9H1I8) | 0.04 | -0.106 | -0.077 | 0.083 | 0.029 | -0.016 | -0.048 | -0.054 | 0.037 | -0.042
ANKRD27 (UniProt Q96NW4) | 0.087 | -0.025 | 0.07 | 0.04 | -0.033 | 0.02 | -0.094 | -0.036 | 0 | 0.014
AKR1C3 (UniProt P42330) | 0.002 | 0.023 | -0.1 | 0.029 | 0.008 | 0.3 (active) | 0.024 | 0.05 | 0.029 | -0.017
AKAP8 (UniProt O43823) | -0.015 | 0.002 | 0.038 | -0.005 | -0.04 | 0.045 | -0.047 | 0.044 | 0 | 0.089
ADRM1 (UniProt Q16186) | 0.007 | -0.006 | 0.007 | -0.026 | -0.016 | 0.018 | -0.088 | 0.012 | 0.007 | 0.026
APAF1 (UniProt O14727) | 0.005 | 0.084 | -0.054 | 0.019 | -0.016 | -0.029 | -0.003 | 0.022 | 0.015 | -0.021
ANXA5 (UniProt P08758) | -0.011 | -0.001 | -0.024 | 0.014 | -0.016 | -0.023 | 0.009 | -0.003 | -0.049 | -0.03
AFF4 (UniProt Q9UHB7) | -0.003 | -0.152 | 0.007 | -0.063 | 0.021 | 0.048 | 0.003 | 0.032 | 0.016 | -0.031
ADK (UniProt P55263) | 0.219 | -0.024 | -0.028 | 0.132 | -0.079 | 0.047 | 0.011 | -0.049 | 0.026 | 0.063
AK1 (UniProt P00568) | -0.023 | 0.002 | 0.014 | -0.036 | 0.002 | -0.004 | 0.047 | 0.067 | -0.003 | -0.002
ABHD16A (UniProt O95870) | -0.009 | -0.047 | 0.03 | 0.046 | -0.042 | 0.015 | -0.016 | 0.014 | 0.064 | -0.006
ACYP1 (UniProt P07311) | -0.032 | 0.028 | -0.007 | -0.02 | -0.008 | -0.017 | -0.01 | 0.024 | -0.004 | 0.013
AKR1B1 (UniProt P15121) | -0.044 | -0.001 | -0.006 | 0.012 | -0.009 | -0.047 | -0.044 | -0.043 | -0.003 | -0.021
APEX1 (UniProt P27695) | 0.026 | 0.011 | -0.011 | 0.016 | 0 | 0.004 | -0.072 | 0 | 0.003 | -0.007
AKAP11 (UniProt Q9UKA4) | 0.114 | 0.232 | 0.037 | 0.095 | 0.016 | 0.059 | -0.361 (active) | -0.064 | 0.017 | -0.071
AGPAT1 (UniProt Q99943) | 0.012 | 0.027 | -0.145 | 0.05 | 0.028 | -0.023 | -0.01 | -0.019 | 0.01 | 0.036
ARGLU1 (UniProt Q9NWB6) | -0.008 | 0.069 | -0.039 | 0.009 | -0.034 | -0.057 | -0.002 | 0.003 | -0.047 | 0.025
ARFGAP1 (UniProt Q8N6T3) | -0.028 | -0.209 | -0.025 | 0.005 | 0.029 | -0.039 | -0.025 | -0.018 | 0.002 | 0.038
ADAM17 (UniProt P78536) | 0.021 | -0.013 | 0.017 | 0.023 | -0.023 | 0.044 | -0.115 | 0.052 | -0.093 | 0.04
AGO4 (UniProt Q9HCK5) | -0.038 | -0.008 | 0.031 | -0.02 | -0.031 | 0.009 | -0.015 | 0.009 | 0.016 | -0.009
ARMCX5 (UniProt Q6P1M9) | -0.08 | 0.047 | -0.004 | 0.157 | 0.001 | 0.03 | -0.35 (active) | 0.075 | -0.039 | -0.08
ABCC5 (UniProt O15440) | 0.059 | -0.581 | 0.057 | -0.028 | -0.127 | -0.112 | -0.248 | -0.038 | 0.072 | -0.067
ABI1 isoform 9 (UniProt Q8IZP0) | -0.014 | -0.003 | 0.025 | 0.01 | -0.007 | 0.009 | -0.014 | 0.006 | 0.004 | -0.021
ADD1 isoform 3 (UniProt P35611) | -0.027 | 0 | 0.033 | 0.011 | -0.01 | -0.004 | 0.011 | -0.015 | -0.014 | -0.021
AMDHD2 isoform 3 (UniProt Q9Y303) | -0.013 | -0.045 | 0.06 | -0.038 | 0.028 | -0.01 | -0.003 | 0.022 | 0.044 | 0.018
ACADM isoform 2 (UniProt P11310) | -0.088 | 0.049 | -0.034 | 0.23 | 0.085 | 0.101 | -0.032 | -0.032 | -0.003 | -0.007
APOBEC3C (UniProt Q9NRW3) | 0.054 | 0.058 | -0.029 | 0.066 | 0.056 | -0.017 | 0.015 | 0.031 | -0.003 | 0.038
ABHD17B (UniProt Q5VST6) | -0.08 | -0.047 | -0.011 | 0.044 | -0.043 | 0 | 0.021 | 0.064 | -0.111 | 0.014
AKT1 (UniProt P31749) | -0.008 | 0.042 | -0.004 | 0.121 | 0.019 | 0.059 | 0.018 | -0.034 | 0.03 | -0.005
